Assay results from PubChem BioAssay (NCI).
Compounds without any hit were thinned out: in the full panel of roughly 83,000, 20% have a hit.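 Interpretation: 100, growth as untreated; towards 0, rising growth inhibition; 0, no net growth; 0 to -100, cell death. Compounds scoring below 10 were considered active.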 Unmarked numbers belong to inactive results. Calls of active or inactive are those of the source.

Experiments:
Experiment in all cases: NCI-60 one-dose screen, 48 h (100 = growth as untreated, 0 = no growth, -100 = all killed)
Conditions in all cases: 10 µM unless noted
HCT-15 colon = tested on: HCT-15 colon
HT29 colon = tested on: HT29 colon
SNB-75 CNS = tested on: SNB-75 CNS
SNB-19 CNS = tested on: SNB-19 CNS
PC-3 prostate = tested on: PC-3 prostate
SK-MEL-5 melanoma = tested on: SK-MEL-5 melanoma
UACC-62 melanoma = tested on: UACC-62 melanoma
LOX IMVI melanoma = tested on: LOX IMVI melanoma
SK-MEL-28 melanoma = tested on: SK-MEL-28 melanoma
SK-MEL-2 melanoma = tested on: SK-MEL-2 melanoma
EKVX NSCLC = tested on: EKVX NSCLC
SN12C renal = tested on: SN12C renal
UO-31 renal = tested on: UO-31 renal
TK-10 renal = tested on: TK-10 renal
ACHN renal = tested on: ACHN renal
CAKI-1 renal = tested on: CAKI-1 renal
A498 renal = tested on: A498 renal
CCRF-CEM leukemia = tested on: CCRF-CEM leukemia
MOLT-4 leukemia = tested on: MOLT-4 leukemia
U251 CNS = tested on: U251 CNS

SMILES	growth (HCT-15 colon)	growth (HT29 colon)	growth (SNB-75 CNS)	growth (SNB-19 CNS)	growth (PC-3 prostate)	growth (SK-MEL-5 melanoma)	growth (UACC-62 melanoma)	growth (LOX IMVI melanoma)	growth (SK-MEL-28 melanoma)	growth (SK-MEL-2 melanoma)	growth (EKVX NSCLC)	growth (SN12C renal)	growth (UO-31 renal)	growth (TK-10 renal)	growth (ACHN renal)	growth (CAKI-1 renal)	growth (A498 renal)	growth (CCRF-CEM leukemia)	growth (MOLT-4 leukemia)	growth (U251 CNS) [%]
CCCCCCCC/C=C/CCCCCCCC1=NC(C)(C)CN1C(C)C	-45.1% (active)	-51.3% (active)	25.5%	46.4%	-74.4% (active)	-86.3% (active)	-60.5% (active)	-81.2% (active)	-82.8% (active)	-63.9% (active)	10.6%	16.8%	-17.4% (active)	-14.8% (active)	-78.3% (active)	31.2%	65.7%	-43.4% (active)	-63.2% (active)	
OC(COCc1ccccc1)COCc1ccccc1	109%	106%	90.8%	111%	111%	111%	103%	101%	113%		91.5%	104%	91.6%	109%	99%	96.5%	89.7%	99.5%	96.4%	96.1
CCCCCc1c(C)[nH]c(/C=C2\N=C(c3ccc[nH]3)C=C2Oc2ccc(OC)cc2)c1C	-93.8% [100 µM] (active)	-64% [100 µM] (active)	-91.6% [100 µM] (active)	-83.1% [100 µM] (active)	-25.7% [100 µM] (active)	-73.6% [100 µM] (active)	-93.5% [100 µM] (active)	-71.9% [100 µM] (active)	-86.9% [100 µM] (active)	-74.4% [100 µM] (active)		-88.6% [100 µM] (active)	-75.7% [100 µM] (active)	-60.2% [100 µM] (active)	-59.8% [100 µM] (active)	-73.9% [100 µM] (active)	-89.3% [100 µM] (active)		-34% [100 µM] (active)	
CCN(CC)CCNC(=O)n1cc(-c2ccncc2)c(-c2ccc(Cl)c(OC)c2)n1	96.1%	59.4%	64.7%	93%	88.2%	94.1%	72.5%	92.3%	90.2%	96.1%	61.8%	90.7%	69.2%	26.9%	77.6%	99.7%	95.5%	98.3%	82%	
COc1cc2c(cc1OC)-c1cc(OC)c(OC)cc1C(CN(C)C)C2 (stereo unspecified)	78.2% [100 µM]	78.4% [100 µM]	-56.2% [100 µM] (active)	7.08% [100 µM] (active)	56.3% [100 µM]	73.4% [100 µM]	20.4% [100 µM]	71.1% [100 µM]	41.4% [100 µM]	29% [100 µM]		43.7% [100 µM]	68.1% [100 µM]	65.7% [100 µM]	44.6% [100 µM]	11.6% [100 µM]	52.6% [100 µM]		103% [100 µM]	
Cc1ccc(NC(=O)c2cc(NCc3cc(O)ccc3O)ccc2O)cc1	86.3%	82.9%	97.8%	99.8%	74%	88.6%	81.9%	94.7%	108%	82.8%	98.7%	86.1%	58%	102%	100%	107%		26.4%	69.7%	
O=C1OCC2=C1C(c1ccccc1)c1cc3c(cc1N2CCO)OCO3 (stereo unspecified)	24%	12.5%	31.4%		24.5%	-12.3% (active)	28.9%	37%	50.5%	14.6%	35.4%	39%	43.9%	63.4%	36.5%	35.8%	6.06% (active)			20.3
Oc1ccc(-c2nnc3c4[nH]ccc4ncn23)cc1	110%	98.3%	78.8%		94.3%	104%	95.2%	89.9%	102%	113%	93.6%	95.2%	76.3%	92.3%	87.9%	84.7%	74.4%	108%	93.3%	102
C=C[C@H]1CCC/C=C/[C@@H]2C[C@H](O)C[C@H]2[C@H](O)/C=C/C(=O)O1	5.82% (active)	-51.5% (active)	25.8%	22.3%	15.1%	-77.7% (active)	5.56% (active)	-99.1% (active)	7.46% (active)	-37.9% (active)	3.38% (active)	5.71% (active)	-11.2% (active)	-45.6% (active)	5.96% (active)	-1.92% (active)	-48.7% (active)	7.38% (active)	0.424% (active)	
COc1ccc(/C=C/c2nc3ccccc3c(=O)n2-c2ccc(C#Cc3ccc(C(C)(C)C)cc3)cc2C)c(OC)c1	59.3%	78%	99.4%	105%	53%	69.7%	72.6%	80%	109%	104%	85.1%	89.6%	79.5%	101%	105%	76.9%	110%	75.8%	76.5%	
COC(=O)[C@H](Cc1cn(C)cn1)NC(=O)[C@H](CC(C)C)NC(=O)Nc1cc(C(F)(F)F)cc(C(F)(F)F)c1	-96.6% [100 µM] (active)	-89.6% [100 µM] (active)	-100% [100 µM] (active)	-97.9% [100 µM] (active)	-95.1% [100 µM] (active)	-95.4% [100 µM] (active)	-99.3% [100 µM] (active)	-86.6% [100 µM] (active)	-100% [100 µM] (active)	-95.4% [100 µM] (active)		-92.8% [100 µM] (active)	-96.7% [100 µM] (active)	-98.5% [100 µM] (active)	-100% [100 µM] (active)	-99.2% [100 µM] (active)			-57.2% [100 µM] (active)	
c1ccc(CCn2cccc2)nc1	119%	114%	95.1%		98.9%	109%	97.9%	98.6%	118%	101%	107%	102%	94.3%	99.7%	104%	91.1%	105%	105%	18.7%	103
C=CC(=O)N1CN(C(=O)C=C)CN(C(=O)C=C)C1	3.65% (active)	26.2%	60%		90.8%	71.5%	74.3%	71.4%	72.7%	110%	108%	95.2%	55.2%	-11.4% (active)	22.4%	3.54% (active)	106%	10.1%	23.4%	88.9
O=C(CCCCCCN1CC(=O)N2[C@@H](c3ccc(Cl)c(Cl)c3)c3[nH]c4ccccc4c3C[C@H]2C1=O)NO	92.3%	33.8%	6.3% (active)	54.3%	25.7%	51.3%	35.2%	-55.2% (active)	52.4%		64.6%	60.8%	57%	40.3%	70.2%	48.7%	86%	7.73% (active)	8.86% (active)	
CCOC(=O)c1cc(N)nc2ccccc12	107%	97.4%	112%	106%	104%	106%	108%	96.7%	123%		108%	109%	103%	106%	105%	102%	95%		100%	
CCS(=O)(=O)Nc1cccc(Nc2c3cccc(C)c3nc3c(C)cccc23)c1OC	11.1%	11.3%	21.7%	38.8%	21.4%	17.4%	45.5%	12.8%	56.9%			12.5%	10.7%	29.2%	-1.64% (active)	10.7%	-1.15% (active)		-12.8% (active)	
CCN(CC)c1ccc2c(cc1=O)[C@@H](NC(C)=O)CCc1cc(OC)c(OC)c(OC)c1-2	30%	-26.4% (active)	22.1%	40.8%	31.7%	7.17% (active)	19.4%	25.1%	62.3%		44.6%	32.9%	58.3%	30.8%	30.3%	64.3%	-15.9% (active)	9.47% (active)	2.09% (active)	
